Sampled rows, rich in hits. Any-hit rate of the full collection: about 0.5%.
LANA DNA inh = blocks KSHV LANA C-terminal domain binding to DNA. MBP-C-LANA/FAM-LBS DNA binding, fluorescence polarization. inhibition, % at 9 µM. 340,000 tested, 0.078% active;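 active means highest replicate inhibition at or above 60% at 9 µM, even if other replicates fall short; inactive means all replicates below 60% inhibition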
cardiac RTF act = cardiac RTF calcium sensitization | IANBD-labeled TnC RTF fluorescence at EC20 calcium; 0% EC20 calcium, 100% full calcium | 340,000 tested, 0.24% active | activation, % at 7.2 µM | P19429+P45379 | AID 493008;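 active means activation above the mean over all tested compounds plus 3 SD, cut at about 30% in these data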;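 further: rise in fluorescence read as greater calcium sensitivity of cardiac thin filaments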
Cardiac RTF inh = cardiac RTF calcium desensitization; P19429+P45379; IANBD-labeled cardiac RTF, Ca2+ fluorescence; inhibition, % at 7.15 µM; 340,000 tested, 0.12% active;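 active means inhibition above the mean inhibition of all tested compounds plus 3 SD, cut at about 17% in these data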;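 further: assay run at fixed EC70 calcium of 1.6 mM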
Keap1 Nrf2 FP = Keap1-Nrf2 (human) interaction inhibition; Q14145; AID 504523; Keap1 Kelch-Nrf2 peptide fluorescence polarization, 1536-well; inhibition, % at 9.4 µM; 340,000 tested, 0.15% active; in the data active means inhibition above about 12%;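 further: human Keap1 Kelch domain with fluorescein labeled Nrf2 9mer peptide probe; higher means more block of Keap1 binding to Nrf2 peptide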
Target sequence (Q14145 whole entry, looked up, the tested form may be a part): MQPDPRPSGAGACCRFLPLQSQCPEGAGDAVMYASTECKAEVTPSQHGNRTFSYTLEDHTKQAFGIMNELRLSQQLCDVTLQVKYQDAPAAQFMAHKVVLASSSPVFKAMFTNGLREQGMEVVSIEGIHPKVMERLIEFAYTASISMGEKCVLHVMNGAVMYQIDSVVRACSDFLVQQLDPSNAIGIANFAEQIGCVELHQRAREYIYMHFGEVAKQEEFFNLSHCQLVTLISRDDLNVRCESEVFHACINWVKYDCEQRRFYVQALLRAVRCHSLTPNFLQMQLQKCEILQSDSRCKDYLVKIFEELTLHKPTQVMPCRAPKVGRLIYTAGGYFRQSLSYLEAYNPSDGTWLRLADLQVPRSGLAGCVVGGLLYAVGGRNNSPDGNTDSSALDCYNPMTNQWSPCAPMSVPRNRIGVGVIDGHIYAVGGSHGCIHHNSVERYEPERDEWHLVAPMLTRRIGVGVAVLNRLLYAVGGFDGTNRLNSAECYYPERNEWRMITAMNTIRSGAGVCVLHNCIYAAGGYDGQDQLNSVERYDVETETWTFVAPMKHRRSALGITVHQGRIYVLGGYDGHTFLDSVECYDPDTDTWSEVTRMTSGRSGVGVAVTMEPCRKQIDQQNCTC
A number is an active result; - = inactive; . = no result shown; + = active, no number.

SMILES	LANA DNA inh	cardiac RTF act	Cardiac RTF inh	Keap1 Nrf2 FP
Oc1[nH]c2ccc(Br)cc2c1N=Nc1ccc(F)cc1	-	467	-	-
NC(=S)N=Nc1c(O)cc(O)c2[nH]c(=O)ccc12	-	-	-	15
CCN1CCN(C2=CC3=CC(=C(C#N)C#N)CCC3CC2)CC1 (stereo unspecified)	-	+	-	-
N#CC1=C(N)SC(N)=C(C#N)C1c1ccc([N+](=O)[O-])cc1	-	-	-	-
CN1C(=O)/C(=C\C=C2/CCCN2C)N(C)C1=S	-	-	-	-
CCn1c(=O)c(C(=O)CN2CCCc3ccccc32)c(N)n(Cc2ccccc2)c1=O	-	31	-	-
CN1CCN(/N=C/c2ccc(N(c3ccccc3)c3ccccc3)cc2)CC1	-	-	-	-
O=[N+]([O-])c1ccc2[nH]c(O)c(N=Nc3ccc(F)cc3)c2c1	-	-	-	-
COCCn1c(=O)[nH]c2cc(C(=O)Nc3cccc(C(C)=O)c3)ccc2c1=O	-	-	-	-
COc1ccc(C(=O)NNC(=O)c2ccccc2[N+](=O)[O-])cc1[N+](=O)[O-]	-	-	-	-
O=c1[nH]c(/C=C/c2ccccc2F)nc2ccccc12	-	-	-	-
Cc1cc(C=C2C(=O)c3ccccc3C2=O)c(C)n1-c1ccccc1	-	45	-	-
O=C1NC2=C(C(=O)CCC2)C(c2ccccc2Cl)N1 (stereo unspecified)	-	-	-	-
COc1ccc(CCN(Cc2ccccn2)C(=S)Nc2ccc(C)cc2)cc1OC	-	-	-	-
N#C/C(=C\c1ccc(N2CCOCC2)o1)c1nc2ccccc2[nH]1	-	259	-	-
OCCOCCN1CCN(C2=Nc3ccccc3Sc3ccccc32)CC1	-	-	-	-
O=C1CCc2cc(S(=O)(=O)Nc3ccccc3)cc3c2N1CCC3	-	-	-	-
Cn1c(=O)c2c(nc(SCCN3CCOCC3)n2C)n(C)c1=O	-	-	-	-
NC(=S)N=Nc1c(O)[nH]c2ccc(F)cc12	-	-	-	-
Cc1ccc2cc(C(c3nnnn3C3CCCC3)N(Cc3ccccc3)Cc3ccco3)c(=O)[nH]c2c1 (stereo unspecified)	-	-	-	-
COc1ccc(N2C(=O)c3cccc4cccc(c34)C2=O)cc1	-	-	-	-
O=C(Nc1cccc(-c2cscn2)c1)C1CCN(Cc2ccccn2)CC1	-	-	-	-
CCN1/C(=C/c2ccc3cc(C)ccc3[n+]2CC)Sc2cc(C)c(C)cc21	-	36	-	-
CC1=CC(=C2C(=O)c3ccccc3C2=O)C=C(C)O1	-	-	-	-
CCOc1ccc(C2C(C#N)=C(N)SC(N)=C2C#N)cc1OCC	-	42	-	-
SMILES	LANA DNA inh	cardiac RTF act	Cardiac RTF inh	Keap1 Nrf2 FP
CCOc1ccccc1C1C(C#N)=C(N)SC(N)=C1C#N	-	30	-	-
CCN1/C(=C/C=C/c2oc3ccc(-c4ccccc4)cc3[n+]2CC)Oc2ccc(-c3ccccc3)cc21	-	998	-	-
O=S(=O)(O)c1cc(O)c2c(O)c(N=Nc3cc(Cl)ccc3O)c(S(=O)(=O)O)cc2c1	-	-	27	-
Oc1[nH]c2ccccc2c1N=Nc1ccc(F)cc1	-	34	-	-
COc1cc2c(cc1[N+](=O)[O-])-c1ccccc1C2	-	125	-	-
O=C1/C(=C\c2cc([N+](=O)[O-])ccc2O)SC(=S)N1Cc1ccc(Cl)cc1	-	135	-	-
CCN1/C(=C/c2ccc3cc(C)ccc3[n+]2CC)Sc2ccccc21	-	47	-	-
COc1ccc2nc3ccccc3nc2c1NC(=O)c1ccc(Cl)cc1Cl	-	361	-	-
N#CC(C#N)=C1C=C2C=C(N3CCCCCC3)CCC2CC1 (stereo unspecified)	-	+	-	-
CNc1c2cccc(C)c2nc2c(C(=O)NCCN(C)C)cccc12	61	-	-	-
O=C1NC(=S)S/C1=C/c1ccc(N2CCOCC2)o1	-	34	-	-
COc1ccc(C(=O)/C=C/c2ccc(N(C)C)cc2)c(OC)c1	-	81	-	-
CC(C)OC(=O)CN1C(=O)S/C(=C/c2ccc(N3CCCCC3)o2)C1=O	-	93	-	-
Brc1ccc(-c2cnnc(N3CCCC3)n2)cc1	-	79	-	-
CCN1C(=O)/C(=C/C=C2/CCCN2C)OC1=S	-	32	-	-
Cc1ccnc(N=O)c1	-	-	-	-
CN(C)c1ccc(/C=C/C(=O)c2ccc(O)cc2)cc1	-	72	-	-
Cc1ccnc(N/C=C(\C#N)c2nc(-c3cccc(Br)c3)cs2)c1	-	95	-	-
Cc1cc(C(=O)NNC(=O)c2ccc(NC(=O)CC#N)cc2)c(C)o1	-	-	-	-
Nc1ccc2ccc(O)cc2c1	-	-	-	-
OC(CNCc1ccccc1)(c1ccccc1)c1ccccc1	-	-	-	-
CCN(CC(=O)NCc1ccc(F)cc1)C(=O)C1CCN(S(=O)(=O)c2ccc(C(C)C)cc2)CC1	-	-	-	-
COc1cc(C(=O)Nc2ccc(Cl)c(C(F)(F)F)c2)cc(OC)c1OC	-	33	-	-
Cc1cccc(Nc2nc(N)c([N+](=O)[O-])c(NCc3ccccc3)n2)c1	.	.	.	+
N#C/C(=C\c1ccccc1C(=O)O)c1nc2ccccc2[nH]1	-	-	-	-
SMILES	LANA DNA inh	cardiac RTF act	Cardiac RTF inh	Keap1 Nrf2 FP
Nc1nnnn1/N=C/c1cc(Cl)cc(Cl)c1O	-	32	-	-
CC1=Nc2ccccc2/C1=C\c1nc(-c2ccc(C(F)(F)F)cc2)oc1O	-	156	-	-
COC1OC2COC(c3ccccc3)OC2C2OC12 (stereo unspecified)	-	-	-	-
COc1ccc(OC)c(CN2CCN(C(=O)c3ccc(S(=O)(=O)Nc4ccccc4F)cc3)CC2)c1	-	-	-	-
C[n+]1c2cc(N)ccc2cc2ccc(N)cc21	195	+	-	+
CCN(CC)c1ccc2cc(-c3nnc(-c4ccccc4)o3)c(=O)oc2c1	-	705	-	-
O=C(O)c1ccc2c(c1)C1C=CCC1C(c1cc3c(cc1Br)OCO3)N2 (stereo unspecified)	-	-	-	-
Cn1nccc1NC(=O)Nc1cccc(Cl)c1Cl	-	61	-	-
c1ccc(-c2cnn3c(-c4ccccc4)c(-c4ccccc4)nc3n2)cc1	-	378	-	-
Cc1cc(C)n(CC(=O)NNC(=O)COc2ccc(Br)cc2F)n1	-	-	-	-
COc1ccccc1C(=O)NNC(=O)c1ccc(Br)cc1	-	-	-	-
O=C(O)Cc1ccc(N=Nc2c(O)c(C(=O)O)cc3ccccc23)cc1	92	-	-	-
O=C1S/C(=C\c2ccc(N3CCOCC3)o2)C(=O)N1Cc1ccc(F)cc1	-	50	-	-
C=C[C@@H]1c2cc(C)ccc2N(S(=O)(=O)c2ccc(C)cc2)[C@H](c2ccccc2C(F)(F)F)C1(C#N)C#N	-	-	-	-
CC(C)(C)c1nnc(NC(=O)C2CC(=O)N(CCc3ccc(F)cc3)C2)s1 (stereo unspecified)	-	-	-	-
